# Results reported in the supplement of paper PMC10338343.
# ± gives the standard deviation.
# What was measured:
# [1] = system: MILI (PIWIL2) piRISC loaded with L1MC piRNA (26 nt); assay: pre-steady-state target cleavage rate (min^-1); guide: L1MC piRNA 5'p-UAACUAAAUACUAUGCAAGCUGUAGG; higher = faster piRNA-guided slicing of the target;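 further: 1 nM active piRISC with 0.1 nM target library at 33 °C single turnover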
# Summary of the method: (§1)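 At 33 °C in HEPES–potassium acetate buffer, a transcribed, DNA-blocked target RNA library […] was exposed for 0–8 or 0–960 min to 1 nM active affinity-purified piRISC carrying a single synthetic guide, with or without 500 nM GTSF1 partner protein. Uncleaved targets were sequenced and normalised to depth and to weakly complementary targets. With three trials pooled and k3 capped at 0.0001 min^-1, a burst-and-steady-state fit produced the pre-steady-state cleavage rate.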
# [2] = system: EfPiwi piRISC loaded with L1MC piRNA (26 nt); assay: pre-steady-state target cleavage rate (min^-1); auxiliary factor: 500 nM Ephydatia muelleri Gtsf1; guide: L1MC piRNA 5'p-UAACUAAAUACUAUGCAAGCUGUAGG; MIWI and MILI are mouse PIWI proteins and EfPiwi is from a freshwater sponge; tags in brackets are library labels; higher = faster piRNA-guided slicing of the target
# Summary of the method: as §1
# [3] = auxiliary factor: 500 nM mouse GTSF1
# [4] = auxiliary factor: none (no GTSF1)
Sequence,"pre-steady-state target cleavage rate [1, 3]","pre-steady-state target cleavage rate [1, 4]",pre-steady-state target cleavage rate [2]
UCCUGGAUGUCCUUACAUAGUAUUUAGUUA,0.0839 ± 0.012,0.00844 ± 0.002,0.00492 ± 0.0036
UCCUGGAUCAGCUUGAAUAGUAUUUAGUUA,0.247 ± 0.017,0.00991 ± 0.0026,0.0605 ± 0.015
UCCUGGUACAGCUUGCAUCGUAUUUAGUUA,0.0739 ± 0.014,0.00985 ± 0.0037,0.00642 ± 0.0025
UCCUGCUACAGCUUGCAUAGUAUUAAGUUA,0.245 ± 0.028,0.0047 ± 0.0024,0.0064 ± 0.0019
UCCUGGUACAGCUUCGCAUAGUAUUUAGUUA,0.274 ± 0.021,0.0125 ± 0.0035,0.038 ± 0.0086
UCCUGCUACAGCUUAGCAUAGUAUUUAGUUA,0.276 ± 0.014,0.0072 ± 0.0026,0.0477 ± 0.015
UCCUCCAACAGGUUGCAUAGUAUUUAGUUA,0.28 ± 0.011,0.00862 ± 0.0019,0.0491 ± 0.011
UCCUGGUACAGCUUGCAUAGUAUUUAGUUA [g2:g24:cont:t1A],0.277 ± 0.018,0.0215 ± 0.0056,0.0865 ± 0.024
UCCUGGAUGAGCUUGCAUAGUAUUCAGUUA,0.136 ± 0.026,0.00552 ± 0.0023,0.00256 ± 0.0023
UCCUGGAUGUGCUUGCCUAGUAUUUAGUUA,0.0942 ± 0.011,0.012 ± 0.003,0.00934 ± 0.0027
UCCUCCUACAGGUUGCAAAGUAUUUAGUUA,0.142 ± 0.0086,0.00921 ± 0.002,0.0547 ± 0.011
UCCUGGAACAGCUAGCAAAGUAUUUAGUUA,0.11 ± 0.013,0.00729 ± 0.002,0.00366 ± 0.0025
UCCUCCUACAGCUUGCACAGUAUUUAGUUA,0.19 ± 0.017,0.00767 ± 0.0021,0.0475 ± 0.013
UCCUGGAUGAGCAUGCAUUGUAUUUAGUUA,0.0714 ± 0.013,0.00843 ± 0.003,0.00289 ± 0.0022
UCCUGGAUCAGCAUGCAUACUAUUUAGUUA,0.0724 ± 0.0079,0.00491 ± 0.0019,0.00409 ± 0.0018
UCCUGGUUCAGCUUGCAUUGUAUUUAGUUA,0.191 ± 0.023,0.0105 ± 0.0029,0.0223 ± 0.007
UCCUGGUACACCUAGCAUAGUAUUUAGUUA,0.201 ± 0.044,0.00696 ± 0.0032,0.00319 ± 0.0029
UCCUGGUACACCUUGCAUAGUAAUUAGUUA,0.491 ± 0.14,0.00374 ± 0.0032,0.00464 ± 0.0027
UCCUGGAUGUGGAUGCAUAGUAUUUAGUUA,0.092 ± 0.012,0.00877 ± 0.0027,0.00943 ± 0.0037
UCCUGGAACUGCUUGCUUAGUAUUUAGUUA,0.206 ± 0.019,0.0116 ± 0.0026,0.00646 ± 0.0033
UCCUGCUACAGCUUGCUUAGUUUUUAGUUA,0.0712 ± 0.011,0.00366 ± 0.0015,0.0055 ± 0.0019
UCCUCCUACUGCAUGCAUAGUAUUUAGUUA,0.252 ± 0.013,0.011 ± 0.0022,0.0706 ± 0.019
UCCUGCUACAGCAUGCAUAGUAUUAAGUUA,0.331 ± 0.043,0.00346 ± 0.0032,0.00828 ± 0.0024
UCCUGGAUGAGGAUGCAUAGUAUUUAGUUA,0.103 ± 0.017,0.00665 ± 0.0021,0.00336 ± 0.0024
UCCUCCUACAGCUUGCAUAGUAAAUAGUUA,0.201 ± 0.022,0.00285 ± 0.0028,0.00735 ± 0.0032

Sequence,"pre-steady-state target cleavage rate [1, 3]","pre-steady-state target cleavage rate [1, 4]",pre-steady-state target cleavage rate [2]
UCCUGCUACACCUAGCAUAGUAUUUAGUUA,0.254 ± 0.021,0.00758 ± 0.0022,0.0171 ± 0.0054
UCCUGGUUCAGCUUGCUUAGUAUUUAGUUA,0.199 ± 0.017,0.0104 ± 0.003,0.0145 ± 0.0054
UCCUGGAUGAGCUUGCAUAGUAUCUUAGUUA,0.148 ± 0.017,0.00732 ± 0.0024,0.0147 ± 0.005
UCCUGGAUGAGCUUGCAUAGUAUUUGAGUUA,0.307 ± 0.051,0.00461 ± 0.0029,0.00491 ± 0.0024
UCCUCCAACAGCUUGCAUAGUAUUAAGUUA,0.135 ± 0.021,0.0033 ± 0.0024,0.00502 ± 0.002
UCCUGGAUCAGCUUGCAUAGUAUUUGGUUA,0.245 ± 0.018,0.0139 ± 0.003,0.00498 ± 0.002
UCCUGGAUCAGCUUGCAUAGUAUCUUAGUUA,0.234 ± 0.021,0.00648 ± 0.0025,0.0248 ± 0.0072
UCCUGGUACAGCCUUGCAUAGUAUUUAGUUA,0.198 ± 0.02,0.0147 ± 0.0051,0.0209 ± 0.0073
UCCUGGAACAGCUAGCAUAGUAAUUAGUUA,0.155 ± 0.018,0.00801 ± 0.0026,0.0062 ± 0.0028
UCCUGGAUCAGGUUGCAUUGUAUUUAGUUA,0.115 ± 0.0091,0.00671 ± 0.0024,0.00567 ± 0.0021
UCCUGGAUGAGCUUGCAUAGUACUUAGUUA,0.127 ± 0.018,0.00646 ± 0.0022,0.0106 ± 0.0037
UCCUCCUACAGCUACCAUAGUAUUUAGUUA,0.2 ± 0.021,0.00448 ± 0.0023,0.00393 ± 0.0021
UCCUGGAUCAGGUUGCAUAGUAUAUAGUUA,0.197 ± 0.017,0.00574 ± 0.0022,0.00644 ± 0.0033
UCCUCGAACAGCUUGCAUAGUAUUUAGUUA,0.3 ± 0.017,0.00922 ± 0.0026,0.198 ± 0.038
UCCUGGAUGUGCUUGCAUAGUAUUAAGUUA,0.162 ± 0.025,0.00745 ± 0.0021,0.00372 ± 0.0032
UCCUGCUAGAGCUUGCAUAGUAUUAAGUUA,0.256 ± 0.033,0.00303 ± 0.0024,0.00624 ± 0.0022
UCCUGGAUCUGCUUGCAUACUAUUUAGUUA,0.055 ± 0.0088,0.0043 ± 0.0023,0.00859 ± 0.0023
UCCUGCUACAGCUUGGAAAGUAUUUAGUUA,0.138 ± 0.012,0.00897 ± 0.0022,0.0208 ± 0.0042
UCCUGGAACAGCAUGCAAAGUAUUUAGUUA,0.129 ± 0.014,0.00836 ± 0.0026,0.0163 ± 0.0061
UCCUGGAUCAGCAUGCUUAGUAUUUAGUUA,0.189 ± 0.019,0.00777 ± 0.0024,0.0112 ± 0.0042
UCCUGCUACAGCUUGACAUAGUAUUUAGUUA,0.226 ± 0.018,0.00448 ± 0.0026,0.00916 ± 0.0026
UCCUGGUACAGGUUGCAUAGUAUUUAGUAA,0.287 ± 0.04,0.00626 ± 0.0028,0.00428 ± 0.0022
UCCUGGAUGUGCUCUGCAUAGUAUUUAGUUA,0.137 ± 0.015,0.0108 ± 0.0039,0.00925 ± 0.0031
UCCUGGAAGAGCUUGCAUAGUAAUUAGUUA,0.177 ± 0.015,0.00468 ± 0.0028,0.00806 ± 0.0027
UCCUGCUACAGCUUGCAUAGUAUAUUAGUUA,0.389 ± 0.042,0.00735 ± 0.0029,0.0185 ± 0.0079
